# Compound activity as filed in PubChem.
# In the library only some 8.9% were active in any assay of this set; here they are far more common.
# NPSR antagonist – blocks cAMP signaling of the human neuropeptide S receptor | CHO-NPSR cells, cAMP TR-FRET, antagonist mode | 220,000 tested, 1% active | AID 1461 | Potency, µM (series often up to 38.3 µM), for inactives: at the top dose activity change, negative = inhibition, actives largely listed as inhibitors; note: potency is the fitted concentration of half-maximal effect; nearly all actives have a fitted effect of over 50% in size
# Target sequence (Q6W5P4 whole entry, looked up): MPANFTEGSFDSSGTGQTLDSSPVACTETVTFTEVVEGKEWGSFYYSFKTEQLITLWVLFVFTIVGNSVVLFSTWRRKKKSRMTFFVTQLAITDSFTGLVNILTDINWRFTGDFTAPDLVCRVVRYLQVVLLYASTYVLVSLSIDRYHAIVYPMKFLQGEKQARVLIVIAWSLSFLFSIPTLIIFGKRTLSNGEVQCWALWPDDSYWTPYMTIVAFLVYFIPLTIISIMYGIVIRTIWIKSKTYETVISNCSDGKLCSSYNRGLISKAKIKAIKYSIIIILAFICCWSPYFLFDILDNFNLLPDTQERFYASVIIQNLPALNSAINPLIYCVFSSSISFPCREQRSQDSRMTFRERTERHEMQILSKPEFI
# 12-hLO inh – blocks human 12-lipoxygenase activity; 150,000 tested, 0.12% active; Potency, µM (doses to about 57.1 µM), for inactives: at the highest dose activity change, negative = inhibition, actives largely listed as inhibitors; purified 12-hLO, xylenol orange hydroperoxide absorbance; AID 1452; note: potency is the fitted concentration of half-maximal effect; nearly all actives have a fitted effect of over 55% in size
#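 150 nM 12hLO, 25 mM Hepes pH 7.0 + 0.01% Triton X-100; cpd preinc 15 min RT; 40 uM arachidonic acid, 30 min RT; Fe-XO 30 min; A573/A405 ratio as read-out.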
# IMPase Li inh – cell-permeable IMPase inhibitors with lithium potentiation. CHO-M1 cells, IP1 TR-FRET (IP-One), carbachol + lithium. Potency, µM (highest dose often 59.4 µM), without a hit: at the top dose activity, negative = IMPase inhibition, hits mostly inhibitors. 210,000 tested, 0.35% active;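 note: IP1 builds up when IMPase is blocked and the TR-FRET signal falls; potency is the fitted concentration of half-maximal effect; plate controls were basal vehicle for no effect and high inhibitor control for full effect; nearly all actives have a fitted effect of over 50% in size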
#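 Readout is a homogeneous TR-FRET IP1 immunoassay (Ex 320, Em 665 and 620), where raised cytosolic IP1 lowers signal. Cells were CHO-M1 treated 30 min at 37C with test compounds plus a little lithium; AC50 values came from Hill-equation fitting.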
# IMPase cell inh – cell-permeable inhibitors of inositol monophosphatase (IMPase) | CHO-M1 cells, IP1 accumulation, HTRF TR-FRET ratio | inhibition (IP1 accumulation), % at 46.1 µM | P97697 | 120,000 tested, under 10 active; active = well fitted curve in the direction sought with a large enough effect in the signal ratio, not every such curve was filed as active; inconclusive = small, poorly fitted or top-dose-only effect, or a change in a side signal; inactive = no such curve, though single readings can be large or run the other way; the % refers to the signal ratio;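 note: cells stimulated with carbachol in lithium chloride buffer; plate controls were DMSO basal wells for no effect and reference inhibitor wells for full effect; higher means more IMPase inhibition seen as more IP1 and lower FRET ratio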
#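 Cellular IMPase inhibition is scored as a rise in cytosolic IP1, detected by competitive TR-FRET between d2-labelled IP1 and a europium anti-IP1 antibody. M1-expressing CHO cells were stimulated with carbachol for 30 min at 37C, with lithium (50 mM LiCl) present in the buffer.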
# HPGD block – HPGD (human) dehydrogenase inhibition | P15428 | purified HPGD, NADH fluorescence kinetic, PGE2 substrate | Potency, µM, for the others: at the highest dose activity change, negative = inhibition, actives largely listed as inhibitors | 150,000 tested, 4.3% active | AID 894; active = well fitted inhibition curve with a large enough effect, not every such curve was filed as active; inconclusive = small, poorly fitted or top-dose-only effect, or another doubt; inactive = no such curve, though single readings can be large or run the other way; note: potency is the fitted concentration of half-maximal effect
# Target sequence (P15428 whole entry, looked up): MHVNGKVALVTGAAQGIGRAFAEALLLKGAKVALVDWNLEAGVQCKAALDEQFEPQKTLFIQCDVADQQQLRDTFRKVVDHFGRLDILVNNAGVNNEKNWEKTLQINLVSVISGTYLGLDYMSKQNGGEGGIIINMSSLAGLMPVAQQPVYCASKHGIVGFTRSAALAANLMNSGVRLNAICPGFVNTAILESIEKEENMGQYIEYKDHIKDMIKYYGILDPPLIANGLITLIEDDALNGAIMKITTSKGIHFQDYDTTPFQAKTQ
#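 NADH formation kinetics: reaction with 30 uM PGE2 and 1 mM NAD+ (final), 20 nM enzyme, Tris-HCl pH 8 with Tween 20, after 15 min compound preincubation at room temperature. Fluorescence change, last versus first of five reads.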
# ALDH1A1 inh – ALDH1A1 (human) enzyme inhibition; P00352; Purified ALDH1A1, NADH fluorescence, propionaldehyde substrate; Potency, µM (titrated, usually from 75.3 µM), without a hit: at the top dose activity, negative = inhibition, hits mostly inhibitors; 220,000 tested, 7.3% active; AID 1030; active = well fitted inhibition curve with a large enough effect, not every such curve was filed as active; inconclusive = small, poorly fitted or top-dose-only effect, or another doubt; inactive = no such curve, though single readings can be large or run the other way;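 note: potency is the fitted concentration of half-maximal effect; plate controls were no enzyme wells and a reference inhibitor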
# An asterisk follows results filed as active; ? = inconclusive; . = no result shown; ! = a repeat was not active; [ ] = remark or other dose. Unless noted, calls come from the whole dose curve; as a rule, active = well fitted curve in the direction sought with a large enough effect; inconclusive = small, poorly fitted or top-dose-only effect, or another doubt; inactive = no such curve, though single readings can be large; an effect the other way counts as inactive or inconclusive. Unless noted, % is set by controls: 0 for no effect and ±100 for the full control effect.
SMILES,NPSR antagonist,12-hLO inh,IMPase Li inh,IMPase cell inh,HPGD block,ALDH1A1 inh
NC(=S)Nc1ccccc1,.,0%,-2%,.,-2%,3%
N#CCCn1cc(C(=O)Nc2ccccc2Cl)c(-c2ccc([N+](=O)[O-])cc2)n1,-14%,-2%,4%,.,-15%,-13%
CC1=NN(c2ccccc2)C(=O)[C@@H]1N=Nc1ccc([As](=O)(O)O)c(O)c1,.,-6%[11.4 µM],1%,.,-6%,3.5µM*
O=C1CN=C(c2cccs2)c2c(sc3c2CCCC3)N1,-3%[46.1 µM],-6%,3%[38.3 µM],-1,?,?
O=C1NC(=O)N(c2ccc3c(c2)OCO3)C(=O)/C1=C\c1ccc(-c2ccccc2C(=O)O)o1,-8%,.,.,.,.,-14%
CCN1C(=O)/C(=C/c2ccc(N(CC)CC)cc2OC)C(=O)NC1=S,-57%,.,175%,.,.,10µM*
O=C(c1cc2c(s1)-c1ccccc1OC2)N1CCC2(CC1)OCCO2,-4%[46.1 µM],-2%,-2%,-1,?,?
C=CCN1C(=O)NC(=O)/C(=C\c2ccc(-c3ccccc3[N+](=O)[O-])o2)C1=O,-44%,.,19%,.,.,22µM*
NC(CCP(=O)(O)O)C(=O)O (stereo unspecified),-7%[46.1 µM],.,?,.,-2%,?
CC(=O)OC1CC(OC(C)=O)[C@]2(C)C(CC(OC(C)=O)[C@]3(C)C2CC[C@@]2(C)C(c4ccoc4)C(=O)C4O[C@]432)C1(C)C (stereo partly specified),.,-1%,9%,.,-3%,6%
CC(=O)N1CN2CN(C(C)=O)CC(C(=O)c3ccccc3)(C2)C1,-15%[46.1 µM],-2%,-3%[38.3 µM],2,-5%,0%
CC[N+](CC)(CC)CC,3%[46.1 µM],-6%,9%,6,-3%,-6%
O=c1[nH]c(=O)n(-c2ccccc2)c(O)c1/C=C1/C(c2ccccc2)=Nc2ccccc21,-30%,-2%,-13%,.,25µM*,?
O=C1NC(=O)N(CCc2ccc(F)cc2)C(=O)/C1=C/c1ccco1,-20%,.,4%,.,.,2.5µM*
Cc1cc(OC(=O)N(C)C)nc(SCc2c(Cl)cccc2Cl)n1,?,.,.,.,.,-3%
CCCc1[nH][nH]c(=O)c1C(c1ccccc1)C(C#N)C#N (stereo unspecified),-1%[46.1 µM],-1%,22%[38.3 µM],0,?,22µM*
O.O.[NH-]C1(C(=O)O)CCCC1.[NH-]C1(C(=O)O)CCCC1.[Ni+2],.,-1%[11.4 µM],-11%,.,-8%,-6%[13.5 µM]
CC1CC(OP(O)(=S)c2ccc(N(C)C)cc2NC(=O)c2cccs2)CC(C)(C)C1 (stereo unspecified),-3%,.,-1%,.,.,4µM*
COc1ccc(CN2C(=O)NC(=O)/C(=C/c3ccc([N+](=O)[O-])s3)C2=O)cc1,17%,.,.,.,.,4µM*
COc1ccc([N+](=O)[O-])cc1CSc1ccccn1,-14%,.,11%,.,.,?
Cc1cc(Cl)ccc1N=Cc1c(O)n(C)c(=O)n(C)c1=O,9%[46.1 µM],3%,0%[38.3 µM],12,?,?
c1cc(OCC2CO2)cc(OCC2CO2)c1 (stereo unspecified),.,1%,16%,.,-13%,?
COc1ccc(N2C(=O)NC(=O)/C(=C/c3ccc([N+](=O)[O-])s3)C2=O)cc1,-32%,.,.,.,.,.
Cc1ccc(-n2c(O)c(/C=N/NC(=O)c3ccncc3)c(=O)[nH]c2=O)cc1C,8%,3%,6%,.,-17%,?
COc1cccc(-n2c(/C=C/c3ccc(O)c(O)c3)nc3ccccc3c2=O)c1,-6%,.,5%,.,.,25µM*
SMILES,NPSR antagonist,12-hLO inh,IMPase Li inh,IMPase cell inh,HPGD block,ALDH1A1 inh
O=C(N/N=C/c1c(O)n(-c2cccc3ccccc23)c(=O)[nH]c1=O)c1ccncc1,20%,.,.,.,.,.
CCCCCn1c(SCCCC)nc2c1c(=O)[nH]c(=O)n2C,-20%[46.1 µM],-3%,31%[38.3 µM],-1,14µM*,20µM*
Cc1cccc2c1=NC(=O)/C(=C/c1c(O)[nH]c(=O)[nH]c1=O)C=2,2%,-3%,-4%,-11,?,0.5µM*
O=C(c1ccc(CNS(=O)(=O)c2ccc(Br)cc2)cc1)N1CCC2(CC1)OCCO2,-15%,0%,-3%,.,-17%,2%
C=CCCC#N,.,-1%,7%,.,-10%,3.2µM*
O=Cc1cn(CCCOc2ccccc2)c2ccccc12,-10%,-1%,-7%,.,?,?
Cc1ccc(N/N=C/c2c(O)n(-c3ccccc3)c(=O)[nH]c2=O)cc1,-5%,.,9%,.,.,11µM*
CCOP(=S)(OCC)SCCSCC,.,-1%,20%,.,-11%,14µM*
CSc1nnc(OC(=O)N(C)C)n1-c1ccc(Cl)cc1,-10%,.,.,.,.,4%
CC(=O)Nc1ccc([As](=O)(O)c2ccc([N+](=O)[O-])cc2)cc1,0%,.,.,.,.,.
NC(N)=Nc1ccc2[nH]c3c(c2c1)C[C@@]1(O)[C@H]2Cc4ccc(O)c5c4[C@@]1(CCN2CC1CC1)[C@H]3O5,?,.,38%,.,3.2µM*,1.6µM*
O=C1NC(=O)C2(Cc3ccccc3N3CCCC32)C(=O)N1c1ccc(Cl)cc1 (stereo unspecified),-2%[46.1 µM],?,3%[38.3 µM],-5,?,?
CC(C)c1ccc(N2C(=O)NC(=O)/C(=C\c3cnc(-c4ccccc4)nc3)C2=O)cc1,-20%[46.1 µM],-4%,0%[38.3 µM],6,25µM*,7.1µM*
CC(C)[C@@]1(NC(=O)[C@@H]2C[C@@H]3c4cccc5[nH]cc(c45)C[C@H]3N(C)C2)O[C@@]2(O)[C@@H]3CCCN3C(=O)[C@H](Cc3ccccc3)N2C1=O,2µM*,-8%,4%,.,-4%,-3%
O=C1NC(=O)[C@]2(Cc3ccccc3N3CCN(c4ccccc4)CC32)C(=O)N1Cc1ccccc1 (stereo partly specified),-25%[46.1 µM],-18%,-3%[38.3 µM],-1,-17%,22µM*
CO[C@@H]([CH2][Hg])CN1C(=O)c2ccccc2S1(=O)=O.Cn1c(=O)c2nc[nH]c2n(C)c1=O,.,0%[11.4 µM],-9%,.,1.4µM*,3.2µM*
COc1cc(/C=C2/C(=O)NC(=O)N(c3ccccc3)C2=O)ccc1O,0%,1%,0%,.,?,?
CC[n+]1c(-c2ccccc2)c2cc(N)ccc2c2ccc(N)cc21,.,0%[0.00818 µM],29%,.,35µM*!,-8%
CCN(CC)S(=O)(=O)c1ccc(NN=C(C#N)C#N)cc1,-55%,-22%,23%,.,14µM*,2%
Fc1ccc2c(c1)nnn2C1CCN(Cc2c(Cl)cccc2Cl)CC1,-25%[46.1 µM],3%,6%,-1,-2%,7%
